The supplement of paper PMC12067093, “Discovery and optimisation of a covalent ligand for TRIM25 and its application to targeted protein ubiquitination” (Chemical Science, 2025)
Targets with the largest changes are over-represented here; the source holds about 21,000 in all.
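Note: competitive profiling in live THP-1 cells: cysteine peptides tagged with an iodoacetamide desthiobiotin (IA-DTB) probe, intensity after compound treatment relative to DMSO-treated cells.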

UniProt Q96QU8, sequence (Q96QU8 whole entry, looked up): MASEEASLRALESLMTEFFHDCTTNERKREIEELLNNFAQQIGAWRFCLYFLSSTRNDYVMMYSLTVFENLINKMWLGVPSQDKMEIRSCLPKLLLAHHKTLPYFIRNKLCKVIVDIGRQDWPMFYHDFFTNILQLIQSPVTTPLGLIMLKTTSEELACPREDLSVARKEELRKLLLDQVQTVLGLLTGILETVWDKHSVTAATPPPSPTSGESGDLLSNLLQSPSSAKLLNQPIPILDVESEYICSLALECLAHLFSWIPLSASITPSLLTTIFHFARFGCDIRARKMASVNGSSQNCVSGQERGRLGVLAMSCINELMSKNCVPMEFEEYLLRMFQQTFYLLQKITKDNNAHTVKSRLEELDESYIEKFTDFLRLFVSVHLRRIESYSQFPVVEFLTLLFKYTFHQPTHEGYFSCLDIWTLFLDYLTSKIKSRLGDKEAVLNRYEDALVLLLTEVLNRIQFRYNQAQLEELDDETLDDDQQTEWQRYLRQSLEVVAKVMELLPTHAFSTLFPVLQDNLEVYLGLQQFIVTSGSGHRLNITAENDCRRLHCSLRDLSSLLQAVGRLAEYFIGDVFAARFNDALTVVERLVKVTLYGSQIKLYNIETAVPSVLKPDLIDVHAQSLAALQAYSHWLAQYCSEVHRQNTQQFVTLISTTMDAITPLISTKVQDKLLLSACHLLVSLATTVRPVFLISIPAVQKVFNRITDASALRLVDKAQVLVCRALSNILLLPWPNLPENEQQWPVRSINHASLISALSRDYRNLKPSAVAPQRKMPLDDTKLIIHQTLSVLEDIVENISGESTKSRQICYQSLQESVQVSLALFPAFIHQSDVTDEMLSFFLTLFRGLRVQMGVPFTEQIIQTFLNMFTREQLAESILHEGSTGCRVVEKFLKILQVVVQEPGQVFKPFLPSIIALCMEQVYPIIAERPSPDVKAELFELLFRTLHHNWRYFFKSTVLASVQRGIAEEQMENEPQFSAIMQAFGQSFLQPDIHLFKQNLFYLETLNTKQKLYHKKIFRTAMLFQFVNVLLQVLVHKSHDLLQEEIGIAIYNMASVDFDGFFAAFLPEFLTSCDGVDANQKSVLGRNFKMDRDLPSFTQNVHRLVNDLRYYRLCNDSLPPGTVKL
UniProt Q9Y4E5, sequence (Q9Y4E5 whole entry, looked up): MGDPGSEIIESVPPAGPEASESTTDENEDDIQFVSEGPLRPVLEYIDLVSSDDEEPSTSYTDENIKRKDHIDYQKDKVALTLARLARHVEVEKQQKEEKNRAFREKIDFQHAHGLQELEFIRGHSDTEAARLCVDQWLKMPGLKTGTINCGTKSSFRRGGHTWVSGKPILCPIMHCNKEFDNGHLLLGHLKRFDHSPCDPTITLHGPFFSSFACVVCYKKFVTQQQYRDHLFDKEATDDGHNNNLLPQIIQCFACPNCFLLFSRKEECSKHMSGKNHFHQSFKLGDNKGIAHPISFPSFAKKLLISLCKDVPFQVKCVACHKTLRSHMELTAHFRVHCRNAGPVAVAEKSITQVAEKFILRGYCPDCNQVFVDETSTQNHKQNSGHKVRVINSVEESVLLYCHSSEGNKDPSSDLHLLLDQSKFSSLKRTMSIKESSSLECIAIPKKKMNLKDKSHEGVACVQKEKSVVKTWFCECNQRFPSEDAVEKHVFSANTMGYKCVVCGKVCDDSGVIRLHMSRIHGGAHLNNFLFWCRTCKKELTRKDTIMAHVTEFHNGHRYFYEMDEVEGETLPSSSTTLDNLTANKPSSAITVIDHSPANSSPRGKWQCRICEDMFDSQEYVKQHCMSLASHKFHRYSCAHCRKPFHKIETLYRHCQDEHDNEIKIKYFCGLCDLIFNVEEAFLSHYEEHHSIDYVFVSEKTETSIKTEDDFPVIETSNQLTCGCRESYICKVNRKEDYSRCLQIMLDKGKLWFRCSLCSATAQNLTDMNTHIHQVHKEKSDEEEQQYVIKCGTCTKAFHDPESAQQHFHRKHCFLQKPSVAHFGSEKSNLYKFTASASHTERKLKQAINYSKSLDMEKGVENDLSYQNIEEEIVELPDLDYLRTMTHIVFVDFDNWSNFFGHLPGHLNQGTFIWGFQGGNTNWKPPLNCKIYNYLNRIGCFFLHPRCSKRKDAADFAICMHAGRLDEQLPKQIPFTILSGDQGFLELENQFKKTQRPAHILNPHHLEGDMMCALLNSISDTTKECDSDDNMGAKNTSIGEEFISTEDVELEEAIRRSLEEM
UniProt Q15649, sequence (Q15649 whole entry, looked up): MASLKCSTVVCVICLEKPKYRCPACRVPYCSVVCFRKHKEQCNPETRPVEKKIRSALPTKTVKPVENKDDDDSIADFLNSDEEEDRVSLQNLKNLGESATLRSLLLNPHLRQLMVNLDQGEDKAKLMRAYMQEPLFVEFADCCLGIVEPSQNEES
UniProt Q5VV52, sequence (Q5VV52 whole entry, looked up): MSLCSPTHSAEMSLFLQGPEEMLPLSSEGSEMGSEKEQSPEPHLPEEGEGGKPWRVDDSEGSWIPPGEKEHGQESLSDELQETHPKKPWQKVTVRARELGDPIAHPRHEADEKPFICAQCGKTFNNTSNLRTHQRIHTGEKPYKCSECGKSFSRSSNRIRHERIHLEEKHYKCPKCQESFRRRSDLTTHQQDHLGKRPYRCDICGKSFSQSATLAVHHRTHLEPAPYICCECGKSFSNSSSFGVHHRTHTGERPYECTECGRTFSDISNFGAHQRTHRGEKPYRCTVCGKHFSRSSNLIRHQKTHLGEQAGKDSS
UniProt O43829, sequence (O43829 whole entry, looked up): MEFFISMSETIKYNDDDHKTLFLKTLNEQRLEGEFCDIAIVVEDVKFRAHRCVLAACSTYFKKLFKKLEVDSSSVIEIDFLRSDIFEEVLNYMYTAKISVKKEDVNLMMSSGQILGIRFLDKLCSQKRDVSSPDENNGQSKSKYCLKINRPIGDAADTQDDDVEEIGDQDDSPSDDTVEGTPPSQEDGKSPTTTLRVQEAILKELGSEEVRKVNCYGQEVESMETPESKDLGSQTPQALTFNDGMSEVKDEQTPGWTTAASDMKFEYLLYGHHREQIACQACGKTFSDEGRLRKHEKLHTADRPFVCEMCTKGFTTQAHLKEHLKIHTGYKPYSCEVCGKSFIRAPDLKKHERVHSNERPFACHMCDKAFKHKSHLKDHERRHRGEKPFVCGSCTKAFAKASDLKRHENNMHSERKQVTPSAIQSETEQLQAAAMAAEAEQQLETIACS
UniProt O95365, sequence (O95365 whole entry, looked up): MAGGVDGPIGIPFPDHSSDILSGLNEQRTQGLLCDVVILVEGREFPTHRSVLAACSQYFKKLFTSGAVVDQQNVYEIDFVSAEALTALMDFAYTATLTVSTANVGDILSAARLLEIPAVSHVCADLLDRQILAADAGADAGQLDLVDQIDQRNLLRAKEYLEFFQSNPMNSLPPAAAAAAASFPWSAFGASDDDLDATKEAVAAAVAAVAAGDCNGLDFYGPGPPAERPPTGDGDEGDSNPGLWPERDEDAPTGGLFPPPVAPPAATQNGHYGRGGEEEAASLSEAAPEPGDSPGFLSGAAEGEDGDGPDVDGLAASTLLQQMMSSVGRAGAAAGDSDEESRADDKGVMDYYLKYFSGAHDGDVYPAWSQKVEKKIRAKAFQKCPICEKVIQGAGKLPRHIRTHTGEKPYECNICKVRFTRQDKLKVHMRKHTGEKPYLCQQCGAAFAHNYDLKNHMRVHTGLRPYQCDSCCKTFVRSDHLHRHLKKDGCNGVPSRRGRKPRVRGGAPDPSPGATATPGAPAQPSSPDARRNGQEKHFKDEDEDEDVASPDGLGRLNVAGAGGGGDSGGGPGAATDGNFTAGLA
UniProt Q96K21, sequence (Q96K21 whole entry, looked up): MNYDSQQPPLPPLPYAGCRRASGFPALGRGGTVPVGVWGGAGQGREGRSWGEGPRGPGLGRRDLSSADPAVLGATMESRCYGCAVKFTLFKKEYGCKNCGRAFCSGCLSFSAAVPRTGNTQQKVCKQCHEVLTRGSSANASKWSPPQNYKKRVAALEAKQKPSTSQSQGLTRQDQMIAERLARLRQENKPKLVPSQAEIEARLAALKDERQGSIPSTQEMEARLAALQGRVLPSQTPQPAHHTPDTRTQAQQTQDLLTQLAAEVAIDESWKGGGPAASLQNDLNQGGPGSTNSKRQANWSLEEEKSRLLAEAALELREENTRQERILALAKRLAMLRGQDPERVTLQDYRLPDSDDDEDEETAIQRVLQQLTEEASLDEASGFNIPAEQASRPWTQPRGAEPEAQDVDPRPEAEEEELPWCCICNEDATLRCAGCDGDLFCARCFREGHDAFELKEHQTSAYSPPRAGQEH
UniProt Q9NUD5, sequence (Q9NUD5 whole entry, looked up): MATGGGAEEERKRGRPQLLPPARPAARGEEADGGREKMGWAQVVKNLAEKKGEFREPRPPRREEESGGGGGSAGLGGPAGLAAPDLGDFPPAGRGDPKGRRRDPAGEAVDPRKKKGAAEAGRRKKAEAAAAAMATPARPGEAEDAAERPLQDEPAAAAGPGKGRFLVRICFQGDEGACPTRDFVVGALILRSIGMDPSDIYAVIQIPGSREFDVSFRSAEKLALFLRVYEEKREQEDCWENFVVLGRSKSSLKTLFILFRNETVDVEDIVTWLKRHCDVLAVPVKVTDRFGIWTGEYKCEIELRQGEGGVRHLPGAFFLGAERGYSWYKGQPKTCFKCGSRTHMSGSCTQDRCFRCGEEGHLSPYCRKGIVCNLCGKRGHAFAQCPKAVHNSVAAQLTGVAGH
UniProt P61981, sequence (P61981 whole entry, looked up): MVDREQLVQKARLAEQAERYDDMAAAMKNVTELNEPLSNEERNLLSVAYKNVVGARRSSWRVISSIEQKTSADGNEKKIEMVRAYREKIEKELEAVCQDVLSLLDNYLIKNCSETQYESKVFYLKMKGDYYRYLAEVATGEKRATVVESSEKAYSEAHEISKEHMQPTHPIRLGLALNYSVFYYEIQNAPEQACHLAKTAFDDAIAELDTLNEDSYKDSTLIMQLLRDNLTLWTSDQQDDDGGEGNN

These targets were tested with Cc1cc(ccc1-c1ccccc1)C(=O)N1CCCN(CC1)C(=O)CCl [compound 10] (assay: probe-labelled cysteine peptide fold change vs DMSO (competition) (log2 fold change); higher = less target engagement (more negative = stronger competition)). Settings: 10 µM; THP-1; incubation time: 4 h.
“ZNF451_Q9Y4E5_476_TWFCECNQR (UniProt Q9Y4E5)” was tested, and the “probe-labelled cysteine peptide fold change” value was 0.0139.
In the case of “ZBTB7A_O95365_490_DGCNGVPSR (UniProt O95365)”, the “probe-labelled cysteine peptide fold change” value is reported as 0.000157.
“ZNHIT3_Q15649_30_VPYCSVVCFR (UniProt Q15649)” was tested, and the “probe-labelled cysteine peptide fold change” value was -0.0726.
“ZBTB14_O43829_391_PFVCGSCTK (UniProt O43829)” was tested, and the “probe-labelled cysteine peptide fold change” value was 0.104.
With “ZMYM2_Q9UBW7_612_LYNFCNSSCVAK (UniProt Q9UBW7)” the “probe-labelled cysteine peptide fold change” value was -0.192.
For “WDHD1_O75717_285_GYAICGLAWHPTCGR (UniProt O75717)”, the “probe-labelled cysteine peptide fold change” value was -0.0417.
With “WDR77_Q9BQA1_172_AHAAQVTCVAASPHK (UniProt Q9BQA1)” the “probe-labelled cysteine peptide fold change” value was 0.0618.
“ZC3HAV1_Q7Z2W4_513_VDDHDSEEICLDHLCK (UniProt Q7Z2W4)” was tested, and the “probe-labelled cysteine peptide fold change” value was 0.0207.
For “ZNF787_Q6DD87_350_IHAVGAPSVCSSCGQSYYR (UniProt Q6DD87)”, the “probe-labelled cysteine peptide fold change” value was -0.238.
In the case of “ZER1_Q7Z7L7_337_RPLQFLGLFENSLCR (UniProt Q7Z7L7)”, the “probe-labelled cysteine peptide fold change” value is reported as -0.124.
With “WASHC5_Q12768_385_WLMLHTADSACDPNNKR (UniProt Q12768)” the “probe-labelled cysteine peptide fold change” value was -2.11.
In the case of “XIAP_P98170_213_NWEPCDR (UniProt P98170)”, the “probe-labelled cysteine peptide fold change” value is reported as -0.0911.
“YTHDC2_Q9H6S0_788_LLAPVNCPIADFLMK (UniProt Q9H6S0)” was tested, and the “probe-labelled cysteine peptide fold change” value was -0.0326.
With “ZRANB2_O95218_20_CGNVNFAR (UniProt O95218)” the “probe-labelled cysteine peptide fold change” value was -0.0495.
With “ZCCHC3_Q9NUD5_385_GHAFAQCPK (UniProt Q9NUD5)” the “probe-labelled cysteine peptide fold change” value was 0.0381.
With “YWHAG_P61981_194_LGLALNYSVFYYEIQNAPEQACHLAK (UniProt P61981)” the “probe-labelled cysteine peptide fold change” value was 0.0292.
In the case of “WDFY4_Q6ZS81_2352_EAEGEPDEVGVDCTQLTFFPALHESLHSEDFLELCR (UniProt Q6ZS81)”, the “probe-labelled cysteine peptide fold change” value is reported as -0.125.
For “ZDHHC21_Q8IVQ6_112_CGHCVR (UniProt Q8IVQ6)”, the “probe-labelled cysteine peptide fold change” value was 0.0718.
With “ZC3HAV1_Q7Z2W4_7_ADPEVCCFITK (UniProt Q7Z2W4)” the “probe-labelled cysteine peptide fold change” value was 0.158.
With “ZNF483_Q8TF39_392_IHLGDRSQKCSK (UniProt Q8TF39)” the “probe-labelled cysteine peptide fold change” value was -0.0771.
With “YARS2_Q9Y2Z4_413_EAPFSEFFLDPGTSVLDTCRK (UniProt Q9Y2Z4)” the “probe-labelled cysteine peptide fold change” value was -0.161.
With “ZNF430_Q9H8G1_138_CGHEDLQLR (UniProt Q9H8G1)” the “probe-labelled cysteine peptide fold change” value was -0.195.
In the case of “ZNF691_Q5VV52_260_THTGERPYECTECGR (UniProt Q5VV52)”, the “probe-labelled cysteine peptide fold change” value is reported as 0.396.
For “ZFYVE19_Q96K21_435_CAGCDGDLFCAR (UniProt Q96K21)”, the “probe-labelled cysteine peptide fold change” value was 0.0027.
In the case of “ZMYM2_Q9UBW7_608_LYNFCNSSCVAK (UniProt Q9UBW7)”, the “probe-labelled cysteine peptide fold change” value is reported as -0.186.
With “XPO6_Q96QU8_324_NCVPMEFEEYLLR (UniProt Q96QU8)” the “probe-labelled cysteine peptide fold change” value was -0.0141.
“ZNF217_O75362_641_SAVETQANNLICR (UniProt O75362)” was tested, and the “probe-labelled cysteine peptide fold change” value was -0.181.
With “ZNF280C_Q8ND82_388_ICELSFETEHILLQHMK (UniProt Q8ND82)” the “probe-labelled cysteine peptide fold change” value was 0.00547.
With “XRN2_Q9H0D6_715_HHPLHDFILELYQTGSTEPVEVPPELCHGIQGK (UniProt Q9H0D6)” the “probe-labelled cysteine peptide fold change” value was -0.0366.
“ZC3H11A_O75152_588_SVLTPLRGDVASCNTQVAEK (UniProt O75152)” was tested, and the “probe-labelled cysteine peptide fold change” value was -0.0147.
“ZNF76_P36508_292_THTGERPYTCPEPHCGR (UniProt P36508)” was tested, and the “probe-labelled cysteine peptide fold change” value was 0.0197.
For “ZNF76_P36508_342_HHVVHTHCK (UniProt P36508)”, the “probe-labelled cysteine peptide fold change” value was -0.115.

Same assay, conditions: 50 µM; THP-1; incubation time: 4 h
For “ZNF451_Q9Y4E5_476_TWFCECNQR (UniProt Q9Y4E5)”, the “probe-labelled cysteine peptide fold change” value was 0.0709.
With “ZBTB7A_O95365_490_DGCNGVPSR (UniProt O95365)” the “probe-labelled cysteine peptide fold change” value was -0.0775.
In the case of “ZNHIT3_Q15649_30_VPYCSVVCFR (UniProt Q15649)”, the “probe-labelled cysteine peptide fold change” value is reported as -1.11.
For “ZBTB14_O43829_391_PFVCGSCTK (UniProt O43829)”, the “probe-labelled cysteine peptide fold change” value was -0.263.
In the case of “ZMYM2_Q9UBW7_612_LYNFCNSSCVAK (UniProt Q9UBW7)”, the “probe-labelled cysteine peptide fold change” value is reported as -1.33.
For “WDHD1_O75717_285_GYAICGLAWHPTCGR (UniProt O75717)”, the “probe-labelled cysteine peptide fold change” value was -0.0589.
In the case of “WDR77_Q9BQA1_172_AHAAQVTCVAASPHK (UniProt Q9BQA1)”, the “probe-labelled cysteine peptide fold change” value is reported as 0.254.
With “ZC3HAV1_Q7Z2W4_513_VDDHDSEEICLDHLCK (UniProt Q7Z2W4)” the “probe-labelled cysteine peptide fold change” value was -0.396.
For “ZNF787_Q6DD87_350_IHAVGAPSVCSSCGQSYYR (UniProt Q6DD87)”, the “probe-labelled cysteine peptide fold change” value was -0.311.
For “ZER1_Q7Z7L7_337_RPLQFLGLFENSLCR (UniProt Q7Z7L7)”, the “probe-labelled cysteine peptide fold change” value was -0.0583.
With “WASHC5_Q12768_385_WLMLHTADSACDPNNKR (UniProt Q12768)” the “probe-labelled cysteine peptide fold change” value was -2.63.
In the case of “XIAP_P98170_213_NWEPCDR (UniProt P98170)”, the “probe-labelled cysteine peptide fold change” value is reported as -0.654.
“YTHDC2_Q9H6S0_788_LLAPVNCPIADFLMK (UniProt Q9H6S0)” was tested, and the “probe-labelled cysteine peptide fold change” value was -0.072.
In the case of “ZRANB2_O95218_20_CGNVNFAR (UniProt O95218)”, the “probe-labelled cysteine peptide fold change” value is reported as -0.314.
With “ZCCHC3_Q9NUD5_385_GHAFAQCPK (UniProt Q9NUD5)” the “probe-labelled cysteine peptide fold change” value was -0.0115.
For “YWHAG_P61981_194_LGLALNYSVFYYEIQNAPEQACHLAK (UniProt P61981)”, the “probe-labelled cysteine peptide fold change” value was 0.41.
“WDFY4_Q6ZS81_2352_EAEGEPDEVGVDCTQLTFFPALHESLHSEDFLELCR (UniProt Q6ZS81)” was tested, and the “probe-labelled cysteine peptide fold change” value was -0.598.
For “ZDHHC21_Q8IVQ6_112_CGHCVR (UniProt Q8IVQ6)”, the “probe-labelled cysteine peptide fold change” value was -0.0337.
“ZC3HAV1_Q7Z2W4_7_ADPEVCCFITK (UniProt Q7Z2W4)” was tested, and the “probe-labelled cysteine peptide fold change” value was 0.175.
“ZNF483_Q8TF39_392_IHLGDRSQKCSK (UniProt Q8TF39)” was tested, and the “probe-labelled cysteine peptide fold change” value was -0.64.
“YARS2_Q9Y2Z4_413_EAPFSEFFLDPGTSVLDTCRK (UniProt Q9Y2Z4)” was tested, and the “probe-labelled cysteine peptide fold change” value was -0.368.
For “ZNF430_Q9H8G1_138_CGHEDLQLR (UniProt Q9H8G1)”, the “probe-labelled cysteine peptide fold change” value was -0.412.
In the case of “ZNF691_Q5VV52_260_THTGERPYECTECGR (UniProt Q5VV52)”, the “probe-labelled cysteine peptide fold change” value is reported as 1.19.
“ZFYVE19_Q96K21_435_CAGCDGDLFCAR (UniProt Q96K21)” was tested, and the “probe-labelled cysteine peptide fold change” value was -0.124.
In the case of “ZMYM2_Q9UBW7_608_LYNFCNSSCVAK (UniProt Q9UBW7)”, the “probe-labelled cysteine peptide fold change” value is reported as -1.35.
For “XPO6_Q96QU8_324_NCVPMEFEEYLLR (UniProt Q96QU8)”, the “probe-labelled cysteine peptide fold change” value was 0.145.
“ZNF217_O75362_641_SAVETQANNLICR (UniProt O75362)” was tested, and the “probe-labelled cysteine peptide fold change” value was -0.0706.
In the case of “ZNF280C_Q8ND82_388_ICELSFETEHILLQHMK (UniProt Q8ND82)”, the “probe-labelled cysteine peptide fold change” value is reported as 0.0405.
With “XRN2_Q9H0D6_715_HHPLHDFILELYQTGSTEPVEVPPELCHGIQGK (UniProt Q9H0D6)” the “probe-labelled cysteine peptide fold change” value was 0.0175.
In the case of “ZC3H11A_O75152_588_SVLTPLRGDVASCNTQVAEK (UniProt O75152)”, the “probe-labelled cysteine peptide fold change” value is reported as 0.00571.
With “ZNF76_P36508_292_THTGERPYTCPEPHCGR (UniProt P36508)” the “probe-labelled cysteine peptide fold change” value was -0.0549.
In the case of “ZNF76_P36508_342_HHVVHTHCK (UniProt P36508)”, the “probe-labelled cysteine peptide fold change” value is reported as -0.0476.
